Calls of active or inactive are those of the source. Unless noted, no rule for the calls is given here.
Legend:
[1] = system: XIP peptide (Xip251-270) binding; assay: small-molecule binders of XIP peptide, primary screen, biochemical, small-molecule microarray, fluorescence 635/667 nm, 0.1 µg/mL protein (AID 1182); details: fluorescent protein binding, 635 nm, higher = more signal, called active from +8 up or from −8 down
XIP peptide (Xip251-270) = assay: small-molecule binders of XIP peptide, primary screen, biochemical, small-molecule microarray, fluorescence 635/667 nm, 0.5 µg/mL protein (AID 1183); details: small-molecule microarray binding, fluorescence 635 nm; higher = more signal
[2] = Plasmodium falciparum growth inhibition, primary screen, strain 3D7, DAPI fluorescence, 100 nL (AID 1184);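 also: parasites grown inside human red blood cells in medium with human serum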; details: P. falciparum 3D7 growth, 3 d, higher = more signal
[3] = target: Homeobox protein Hox-A13 (Mus musculus) (UniProt Q62424); assay: inhibitors of HoxA13-DNA binding, primary screen, biochemical, fluorescence polarization, labeled oligonucleotide (AID 1185); details: 15 min, higher = more signal, called active from +8 up or from −8 down
Sequence of Homeobox protein Hox-A13 (Mus musculus) (Q62424 whole entry, looked up): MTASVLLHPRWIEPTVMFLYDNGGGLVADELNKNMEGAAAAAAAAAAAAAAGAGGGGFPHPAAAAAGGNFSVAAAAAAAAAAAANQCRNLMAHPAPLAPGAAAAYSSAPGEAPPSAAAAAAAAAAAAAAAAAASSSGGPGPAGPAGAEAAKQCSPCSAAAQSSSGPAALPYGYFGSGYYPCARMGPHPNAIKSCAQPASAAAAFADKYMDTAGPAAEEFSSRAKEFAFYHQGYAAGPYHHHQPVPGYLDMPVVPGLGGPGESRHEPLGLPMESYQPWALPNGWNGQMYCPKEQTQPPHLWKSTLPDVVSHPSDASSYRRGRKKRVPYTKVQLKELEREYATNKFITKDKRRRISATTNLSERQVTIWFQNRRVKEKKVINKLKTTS

[4] = inhibitors of hydroxyurea-induced Chk1 phosphorylation, primary screen, imaging, HeLa, phospho-Chk1 antibody, percent positive cells (AID 1186); details: hydroxyurea-induced phospho-Chk1 immunofluorescence imaging, higher = more signal
[5] = inhibitors of hydroxyurea-induced Chk1 phosphorylation, primary screen, imaging, HeLa, phospho-Chk1 nuclear intensity (AID 1187); details: hydroxyurea-induced phospho-Chk1 immunofluorescence imaging, higher = more signal

| SMILES | composite z-score [1] | composite z-score (XIP peptide (Xip251-270)) | z-score [2] | z-score [3] | z-score [4] | z-score [5] |
| --- | --- | --- | --- | --- | --- | --- |
| C=C(COC)/C(=C/C[C@@H](OC(C)=O)c1cccc(OCCO)c1)c1cc(C(=O)OC)ccc1OC | -0.496 (inactive) | -0.5 | -2.56 | -4.24 (inactive) | -0.8 (inactive) | -0.95 (inactive) |
| CC1=C([C@H](O)CCc2ccccc2)[C@H](CO)[C@@H]2C(=O)N(Cc3ccccc3)C(=O)[C@@H]2C1 | -0.241 (inactive) | -0.0644 | -0.793 | -4.92 (inactive) | -0.698 (inactive) | -0.835 (inactive) |
| COCCOC(=O)N1C(=O)[C@@]2(c3cc(C#CC4=CCCCC4)ccc31)[C@H](C(=O)NC[C@H](O)c1ccccc1)[C@H]1C(=O)O[C@H](c3ccccc3)[C@H](c3ccccc3)N1[C@@H]2c1ccccc1OCCO | 0.51 (inactive) | 0.681 | -2.02 | 1.22 (inactive) | 0.443 (inactive) | 0.384 (inactive) |
| C=CCNC(=O)[C@H]1[C@@H]2C(=O)O[C@@H](c3ccccc3)[C@@H](c3ccccc3)N2[C@@H](c2ccccc2OCCO)[C@]12C(=O)N(C(=O)OCCOC)c1ccc(C#CCC(C(=O)OC)C(=O)OC)cc12 | 1.09 (inactive) | 0.818 | -2.36 | 0.6 (inactive) | -0.263 (inactive) | -0.35 (inactive) |
| C=CCC(OC(C)=O)[C@@H]1[C@@H](N(Cc2ccc(-c3cccc(C(F)(F)F)c3)o2)C(=O)Cc2ccc(F)cc2)c2cc(OCCCO)ccc2N1C(=O)c1ccc(-c2ccccc2)cc1 (stereo partly drawn) | -0.403 (inactive) | -0.829 | -0.294 | -1.2 (inactive) | 0.634 (inactive) | -0.385 (inactive) |
| COCCOC(=O)N1C(=O)[C@@]2(c3cc(C#CC4=CCCCC4)ccc31)[C@H](c1ccc(O)cc1)N1[C@H](c3ccccc3)[C@H](c3ccccc3)OC(=O)[C@H]1[C@@H]2C(=O)N1CCCCCCC1 | 0.505 (inactive) | 0.678 | -1.66 | 2.08 (inactive) | -0.104 (inactive) | 0.0587 (inactive) |
| CCCNC(=O)[C@@]1(Sc2ccc(C)cc2)CC(=O)N(Cc2ccccc2Cl)[C@@H]1c1ccc(CO)cc1 | 0.266 (inactive) | -0.271 | -1.79 | -1.4 (inactive) | -0.423 (inactive) | -0.365 (inactive) |
| COC(=O)[C@@]1(Cc2ccc(OC)cc2)[C@H]2c3cc(C(=O)N(C)C)n(Cc4ccc(C)c(F)c4F)c3C[C@H]2CN1C(=O)c1ccccc1 | -0.0903 (inactive) | 0.465 | -1.13 | -1.93 (inactive) | 0.758 (inactive) | 0.0937 (inactive) |
| [N-]=[N+]=NCc1ccccc1C[C@]1(C(N)=O)N=C(c2ccc(OCCCO)cc2)O[C@H]1c1ccccc1CN=[N+]=[N-] | 1.04 (inactive) | -0.285 | -2.29 | 1.67 (inactive) | -0.442 (inactive) | -0.427 (inactive) |
| Cc1ccc(S[C@]2(C(=O)NC(C)C)CC(=O)N(C3Cc4ccccc4C3)[C@@H]2c2ccc(CO)cc2)cc1 | 0.137 (inactive) | 0.882 | -1.29 | -3.21 (inactive) | 0.0695 (inactive) | 0.0887 (inactive) |
| CCC1=C2CN(Cc3ccccc3Br)[C@@H]([C@@H](O)Cc3ccccc3)C2C=CCC1 (stereo partly drawn) | -0.314 (inactive) | 0.509 | -1.92 | -7.8 (inactive) | -0.0994 (inactive) | -0.311 (inactive) |
| O=C(N1CCCCC1)[C@@]1(CCS(=O)(=O)c2ccccc2)N=C(c2ccc(OCCCO)cc2)O[C@H]1c1ccccc1 | -0.43 (inactive) | 0.23 | -2.24 | -3.65 (inactive) | -0.61 (inactive) | -0.262 (inactive) |
| C=CCC(OC(C)=O)[C@@H]1[C@@H](N(Cc2ccc(-c3ccccc3)cc2)C(=O)c2ccc(C)cc2)c2cc(OCCCO)ccc2N1C(=O)c1ccc(-c2ccccc2)cc1 (stereo partly drawn) | -0.0684 (inactive) | -0.322 | -2.66 | -1.35 (inactive) | 0.0807 (inactive) | 0.582 (inactive) |
| N#Cc1ccc(NN2C(C(O)CCc3ccccc3)C=CC3C(=O)N(c4ccccc4)C(=O)C32)cc1 (stereo not drawn) | 1.15 (inactive) | -0.279 | 0.484 | -4.3 (inactive) | -0.13 (inactive) | -0.424 (inactive) |
| COC(=O)[C@@]1(Cc2ccccc2N=[N+]=[N-])N=C(c2ccc(OCCCO)cc2)O[C@H]1c1ccccc1CN=[N+]=[N-] | 0.367 (inactive) | 0.82 | -2.29 | 1.05 (inactive) | -0.352 (inactive) | -0.735 (inactive) |
| C=C(/C(=C/C[C@@H](OC(=O)c1ccncc1)c1ccc(CO)o1)c1cnc2ccccc2c1)C(C)C | 1.11 (inactive) | 0.766 | -0.599 | -4.89 (inactive) | -0.33 (inactive) | -0.232 (inactive) |
| CC(C)[Si](OCC[C@H]1O[C@]2(C(=O)N(Cc3ccccc3)c3ccccc32)[C@@H](C)[C@@H]1[Si](C)(C)O)(C(C)C)C(C)C | -0.177 (inactive) | 0.457 | -1.94 | -0.292 (inactive) | -0.558 (inactive) | -0.322 (inactive) |

| SMILES | composite z-score [1] | composite z-score (XIP peptide (Xip251-270)) | z-score [2] | z-score [3] | z-score [4] | z-score [5] |
| --- | --- | --- | --- | --- | --- | --- |
| COc1ccc([Si](C)(C)[C@H]2[C@H](CC(=O)N(CCO)Cc3ccccc3)O[C@@]3(C(=O)N(C)c4ccccc43)[C@@H]2C)cc1 | 0.0642 (inactive) | 0.369 | -0.134 | -6.95 (inactive) | -0.217 (inactive) | -0.251 (inactive) |
| COc1ccc([Si](C)(C)[C@@H]2[C@@H](CCO)O[C@]3(C(=O)N(Cc4ccc(NC(=O)[C@H](C)O)cc4)c4ccccc43)[C@H]2C)cc1 | 0.894 (inactive) | 0.752 | -2.79 | -4.05 (inactive) | -1.42 (inactive) | -1.27 (inactive) |
| CCOC(=O)C[C@H]1[C@H](OC(=O)c2ccccc2-c2ccccc2)[C@@H](NC(=O)C2CCCCC2)c2cc(OCCCO)ccc2N1C(=O)c1ccccc1 | -0.339 (inactive) | 0.0325 | -1.35 | -3.05 (inactive) | -0.319 (inactive) | -0.0975 (inactive) |
| COCCOC(=O)N1C(=O)[C@@]2(c3cc(C#CCNC(N)=O)ccc31)[C@H](c1ccccc1OCCO)N1[C@H](c3ccccc3)[C@H](c3ccccc3)OC(=O)[C@H]1[C@@H]2C(=O)NC[C@H](O)c1ccccc1 | 0.88 (inactive) | 0.8 | -1.84 | -3.26 (inactive) | 0.0689 (inactive) | -0.158 (inactive) |
| C=CC[C@]1(C(=O)N2CCCCC2)N=C(c2ccc(OCCCO)cc2)O[C@H]1c1ccccc1N=[N+]=[N-] | 1.01 (inactive) | 0.851 | -2.21 | -3.92 (inactive) | -0.135 (inactive) | 0.224 (inactive) |
| O=C1O[C@@H](c2ccccc2)[C@@H](c2ccccc2)N2[C@@H](c3ccc(O)cc3)[C@]3(C(=O)Nc4ccccc43)[C@@H](C(=O)N3CCN(c4ncccn4)CC3)[C@H]12 | 1.55 (inactive) | -0.278 | -1.46 | -2.96 (inactive) | -0.231 (inactive) | -0.242 (inactive) |
| CC[C@H]1C2=C3C(CC[C@H]4C(OC)OC[C@](C)([C@@H]34)N(C(=O)OC(C)(C)C)C2)C(CO)C1CO (stereo partly drawn) | 0.442 (inactive) | 0.701 | -0.62 | -4.74 (inactive) | -1.37 (inactive) | -1.18 (inactive) |
| COc1ccc([Si](C)(C)[C@H]2[C@H](CCO)O[C@@]3(C(=O)N(Cc4ccc(N5CCCCC5=O)cc4)c4ccccc43)[C@@H]2C)cc1 | 0.125 (inactive) | 0.81 | -1.39 | -4.54 (inactive) | -0.688 (inactive) | -0.167 (inactive) |
| COc1ccc(C(O)C2C=CC3C(=O)N(C)C(=O)C3N2N2CCCCC2)cc1OCc1ccccc1 (stereo not drawn) | -0.001 (inactive) | 0.582 | -0.303 | -4.76 (inactive) | 0.245 (inactive) | -0.0779 (inactive) |
| Cc1ccc(S[C@]2(C(=O)O)CC(=O)N(Cc3cc(C(F)(F)F)cc(C(F)(F)F)c3)[C@@H]2c2ccc(CO)cc2I)cc1 | -0.313 (inactive) | 0.761 | -0.48 | -2.32 (inactive) | 0.407 (inactive) | 1.08 (inactive) |
| COC(=O)Cn1c(C(=O)N2CCCC2)cc2c1C[C@H]1CN(C(=O)c3ccccc3)[C@@](Cc3ccccc3)(C(=O)OC)[C@@H]21 | 0.564 (inactive) | 0.535 | -0.252 | -4.99 (inactive) | -1.29 (inactive) | -0.687 (inactive) |
| C[C@]1(C(=O)NCc2ccccc2)c2ccccc2C(=O)N(Cc2cc(C(F)(F)F)cc(C(F)(F)F)c2)[C@H]1c1ccc(CO)cc1 | 1.03 (inactive) | -0.105 | -1.61 | -1.78 (inactive) | -1.45 (inactive) | -2.06 (inactive) |
| COc1ccc([Si](C)(C)[C@@H]2[C@@H](CC(=O)N(CCO)Cc3ccccc3)O[C@]3(C(=O)N(Cc4cccc(N5CCC5=O)c4)c4ccccc43)[C@H]2C)cc1 | 1.09 (inactive) | 0.756 | -2.5 | -1.54 (inactive) | -0.0556 (inactive) | -0.0513 (inactive) |
| O=C1C2C=CC(C(O)Cc3ccccc3)N(Nc3ccc([N+](=O)[O-])cc3)C2C(=O)N1c1ccccc1 (stereo not drawn) | 2.76 (inactive) | -0.224 | -0.463 | -5.69 (inactive) | 0.433 (inactive) | -0.541 (inactive) |
| CO[C@H]1O[C@H](CO)[C@@H](OC(=O)CCc2ccccc2)[C@@H]2OC(=O)[C@H](Cc3cccc(Br)c3)C/C=C/C[C@@H](Cc3cccc(Br)c3)C(=O)O[C@@H]12 | 0.0304 (inactive) | -0.107 | -1.84 | -2.42 (inactive) | -0.962 (inactive) | -1.1 (inactive) |
| Cc1ccc([C@@H]2CC=C(C(=O)O)[C@H](c3ccccc3)N2S(=O)(=O)c2ccc(C)cc2)cc1 | 1.71 (inactive) | 0.909 | -0.745 | -7.09 (inactive) | -0.489 (inactive) | -0.824 (inactive) |

Source: PubChem BioAssay
